# Pf growth 96h = Primary qHTS for delayed death inhibitors of the malarial parasite plastid, 96 hour incubation; P. falciparum luciferase reporter growth, 96 h; Potency, µM (top dose mostly 28.7 µM), for inactives: top-dose activity change, negative = inhibition, most hits filed as inhibitors; 320,000 tested, 6.9% active; note: potency is the fitted concentration of half-maximal effect
#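 Compounds incubated with erythrocytes infected by luciferase-expressing P. falciparum (2% hematocrit, 0.05% parasitemia final) for 96 hours, 37 C in 5% CO2. Growth inhibition scored as decreased luciferase luminescence.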
# HCV inh = qHTS Assay for Inhibitors of Hepatitis C Virus (HCV) | Huh7.5.1 HCVcc-Cre infection, luciferase reporter, 44 h | Potency, µM (series often up to 41.8 µM), inactives show at the top dose activity change, negative = inhibition, usual class: inhibitors | 340,000 tested, 3.4% active; note: potency is the fitted concentration of half-maximal effect
#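 Antiviral activity was scored by luciferase reporter output from cells infected with HCVcc-Cre (~0.5 moi) in presence of compound, 44 h infection period, cells seeded 1,000/well 4 h prior.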
# Marburg entry inh = qHTS for inhibitors of binding or entry into cells for Marburg Virus | 300,000 tested, 1.8% active | Marburg virus pseudotyped entry inhibition, cell reporter | Potency, µM (series often up to 37.8 µM), for inactives: at the highest dose activity change, negative = inhibition, hits mostly inhibitors; calls by dose curve; tested in HEK293 cells; note: potency is the fitted concentration of half-maximal effect
# Pf growth 48h = Primary qHTS for delayed death inhibitors of the malarial parasite plastid, 48 hour incubation; Potency, µM (doses to about 28.7 µM), without a hit: at the top dose activity change, negative = inhibition, hits mostly inhibitors; P. falciparum luciferase growth in erythrocytes, 48 h; 310,000 tested, 5.9% active; note: potency is the fitted concentration of half-maximal effect
#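 Luciferase-expressing P. falciparum in infected erythrocytes (2% hematocrit, 0.1% parasitemia final) in RPMI 1640/0.5% Albumax were exposed to compound for 48 hours at 37 C, 5% CO2; growth read as luminescence.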
# Lassa entry inh = qHTS for Inhibitors of binding or entry into cells for Lassa Virus | Lassa virus pseudotype entry inhibition, cell reporter | Potency, µM (doses to about 37.9 µM), inactives show at the highest dose activity change, negative = inhibition, most hits filed as inhibitors | 300,000 tested, 1.2% active | AID 540256, 2011; calls by dose curve; tested in HEK293 cells; note: potency is the fitted concentration of half-maximal effect; nearly all actives have a fitted effect of over 50% in size
# HCMV inh = qHTS Assay for inhibitors of the human cytomegalovirus (HCMV) | HFF cells, HCMV-luciferase reporter, 72 h; hits give low values | 410,000 tested, 4.5% active | activity change, negative = inhibition, % at 57.5 µM; in the data active = activity change below about -60%; inconclusive = no clear call, values can overlap the other calls; inactive = above about -39%
#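 Screen run at 2 compound doses on HFFs infected with reporter HCMV, MOI 1 PFU/cell. Luciferase activity from cell lysates at 72 h post infection gave inhibition relative to buffer-only and Salinomycin wells.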
# * = called active by the depositor; ? = inconclusive; . = not tested or not shown; [ ] = remark or other dose. In the library only some 14% were active in any assay of this set; here they are far more common. Unless noted, calls come from the whole dose curve; as a rule, active = well fitted inhibition curve with a large enough effect; inconclusive = small, poorly fitted or top-dose-only effect, or another doubt; inactive = no such curve, though single readings can be large or run the other way. % is set by controls: 0 for no effect and ±100 for the full control effect.
SMILES,Pf growth 96h,HCV inh,Marburg entry inh,Pf growth 48h,Lassa entry inh,HCMV inh
COC(=O)c1cn(C(=O)c2ccc(C)cc2)c2ccccc12,?,-29.4%,.,18.5%,.,-7.3
Cn1c(CN2CCCCC2)nc2cc(NC(=O)c3ccccc3)ccc21,.,-26.1%,10.6%,?,36.4%[14.3 µM],-60.0*
Cc1cccc(NC(=S)N(CCc2ccncc2)C(C)C)c1C,?,0.5%,?,19.3%,-2.7%[46.1 µM],9.3
COC(=O)C1=C(C)NC(=O)CC1c1cc2c(cc1Br)OCO2 (configuration not stated),-18.6%,1.7%,-14.4%,?,-0.4%,6.9
CCOC(=O)c1c(NC(=O)CSc2nnnn2-c2ccc(OC)cc2)sc(C)c1C,?,-14.8%,-16.9%,.,6.8%,14.8
COc1cc2c(cc1OC)CN(c1ccc([N+](=O)[O-])cc1C#N)CC2,14.7µM*,?,?,-6.7%,-16.7%,?
COc1cc2c(cc1OC)-c1c(OC)c(OC)c(OC)c3ccnc(c13)C2=O,?,-23.0%,18.4µM*,?,?,.
Cc1cc(C(=O)Nc2ccc(Cl)cc2)n(-c2ccccc2)n1,?,-2.0%,-1.2%[46.1 µM],20.7%,-11.4%[46.1 µM],-13.5
Cc1ccccc1CNC(=O)C1CCCN(c2nnc(C)c3c(C)n(-c4ccccc4)nc23)C1 (configuration not stated),41.2%,11.1%,.,?,.,-100.7*
COc1ccccc1-c1cnn2c(NCCc3ccccc3)cc(C)nc12,45.7%,10µM*,-1.6%[46.1 µM],38.3%,-32.5%[46.1 µM],-1.5
N#CCc1nn(-c2ccc(Cl)cc2)c(N)c1C#N,13.1µM*,10.4%,-14.0%,-5.6%,-13.2%,37.4
COc1ccccc1NS(=O)(=O)c1cc(NC(=O)c2sccc2C)ccc1N1CCOCC1,11.7µM*,?,.,?,.,-0.7
COc1ccc(CN2C(=O)COc3ccccc3C2c2nc3ccccc3[nH]2)cc1 (configuration not stated),.,.,.,.,.,2.0
O=[N+]([O-])c1cccc(-c2nc3ccc([N+](=O)[O-])cc3[nH]2)c1,-6.9%,14.1µM*,?,?,-9.3%,10.6
Cc1ccc(-n2nc3cc(C)c(NC(=O)c4ccc(-c5ccccc5)o4)cc3n2)cc1,.,.,.,.,25.0%[46.1 µM],92.6
CCOC(=O)CN1C(=O)c2cccnc2Oc2ccccc21,.,.,9.0%[46.1 µM],.,19.6%[46.1 µM],-25.1
Cc1cc(N2CCN(C(=O)c3ccco3)CC2)n2ncc(-c3ccccc3)c2n1,-13.7%,-2.5%,?,?,-19.8%,209.9
Nc1ccc(N2CCOCC2)c(S(=O)(=O)Nc2cc(Cl)ccc2Cl)c1,-16.1%,22.9%,3.1%[46.1 µM],?,7.3%[46.1 µM],55.9
CCOC(=S)SCc1cn2ccc(C)cc2n1,?,5.4%,-1.3%,-17.5%,22.2%,-65.0*
COc1ccc(-n2c(Cc3cccn3C)nnc2SCC(=O)Nc2cccc(OC)c2)cc1,17.4%,-1.8%,?,?,-10.5%,9.9
COc1ccc(CC(=O)NCc2ccccn2)cc1OC,4.65µM*,16.9%,6.3%,10.4µM*,-2.2%,4.4
Cc1nc(SCc2cccc(Cl)c2)nc2c1CCCC2,.,.,6.0%[46.1 µM],.,1.3%[46.1 µM],18.4
CCCSc1nc(C)cc(C)c1S(=O)(=O)c1ccccc1C,?,-22.5%,?,?,-13.0%,-23.2
Cc1ccccc1N=C/C=C1\N(C)c2ccccc2C1(C)C,.,-17.2%,?,-5.8%,11.1%,8.9
CC(=O)Nc1cc(-c2cccc(C(=O)NCCN(C)C)c2)cn2c(-c3ccc(C(C)=O)cc3)cnc12,.,.,.,.,.,-3.0
SMILES,Pf growth 96h,HCV inh,Marburg entry inh,Pf growth 48h,Lassa entry inh,HCMV inh
O=C(Nc1c2c(nn1-c1ccc(F)cc1)CS(=O)(=O)C2)c1ccc(Br)o1,?,17.5%,.,11.7µM*,.,-10.0
CCCc1nc2ccc(NC(=O)c3cccs3)cc2c(=O)n1Cc1ccccc1Cl,?,?,?,1.85µM*,?,?
O=C(OCC1OC(n2cnc3c(N(C(=O)c4ccccc4)C(=O)c4ccccc4)ncnc32)C(O)C1F)c1ccccc1 (configuration not stated),17.3%,4.8%,-8.5%,-25.7%,13µM*,5.3
COc1ccc(C(NC(=O)C2CCN(Cc3ccc(Oc4ccccc4)cc3)CC2)c2ccccn2)cc1 (configuration not stated),.,.,.,.,.,-8.9
N#Cc1ccc(CSc2nnc(-c3c[nH]c4ccccc34)n2-c2ccccc2)cc1,?,?,2.51µM*,?,?,-64.3*
Cc1cccc2cc(C(c3nnnn3CC3CCCO3)N3CCc4ccccc4C3)c(=O)[nH]c12 (configuration not stated),64.6%,-7.5%,-1.4%,-5.7%,1.4%,.
COc1ccc(-c2cnc3c(NC=O)cc(-c4ccc(N(C)C)cc4)cn23)cc1OC,.,.,.,.,.,19.3
O=C(Nc1ccc(Cl)c(S(=O)(=O)N2CCOCC2)c1)C1=NN(c2ccccc2)C(=O)CC1,.,?,-30.8%,.,?,31.3
COc1cc(NC(=O)c2cc3c(Cl)nc4ccccc4c3s2)cc(OC)c1OC,?,?,-23.1%,0.828µM*,-23.5%,-0.6
Oc1c(N=NC(=S)Nc2ccccc2F)c2ccccc2n1Cc1ccccc1F,-45.0%,12.6µM*,.,?,.,-26.3
COc1ccc(N2CC3=C(C2=O)C(c2ccc(Br)cc2)NC(=O)N3C)cc1 (configuration not stated),.,.,-35.3%[46.1 µM],.,?,-99.5*
COc1ccccc1/C=C/CN1CCCC(CCC(=O)NCc2ccc(F)c(F)c2)C1 (configuration not stated),72.5%,?,?,?,-15.7%[46.1 µM],?

# Source: PubChem
